# Experimental data: the supplement of paper PMC13380429
# A number with no mark means an inactive call.
# Test system: Vero E6 infected with SARS-CoV-2
# Test: SARS-CoV-2 infection rate relative to infected DMSO; higher = more infection, active = 60 or less
# Settings: 24 h
row,Compound,SARS-CoV-2 infection rate
1,N[C@@H](Cc1ccc(O)cc1)C(=O)NCC(=O)NCC(=O)O (10 µM),114%
2,NCC(=O)N1C[C@H](NC(=O)c2ccccc2)C[C@H]1C(=O)O [danegaptide] (10 µM),105%
3,CC(=O)S[C@@H]1CC2=CC(=O)CC[C@]2(C)[C@H]2CC[C@@]3(C)[C@@H](CC[C@@]34CCC(=O)O4)[C@H]12 [spironolactone] (10 µM),98.5%
4,C1=C2CCCN[C@H]2[C@@H]2C[C@H]1[C@H]1CCCCN1C2 [aloperine] (10 µM),102%
5,CCOCc1cc(OC)c(-c2ccc(C[C@H](NC(=O)c3c(F)cccc3F)C(=O)O)cc2)c(OC)c1 [firategrast] (10 µM),105%
6,O=C(OCCN1CCOCC1)C1(c2ccccc2)CCCCC1 (10 µM),106%
